Source: PubChem
In the library only some 14% were active in any assay of this set; here they are far more common.
FBPA Giardia inh = qHTS Assay for Inhibitors of Fructose-1,6-bisphosphate Aldolase from Giardia Lamblia. AID 2451, 2010. actives 0.71% (n = 290,000). A8B2U2. purified Giardia FBPA. Potency, µM (doses to about 59.6 µM), usual class: inhibitors; further: nearly all actives have a fitted effect of over 55% in size
Target sequence (A8B2U2 whole entry, looked up): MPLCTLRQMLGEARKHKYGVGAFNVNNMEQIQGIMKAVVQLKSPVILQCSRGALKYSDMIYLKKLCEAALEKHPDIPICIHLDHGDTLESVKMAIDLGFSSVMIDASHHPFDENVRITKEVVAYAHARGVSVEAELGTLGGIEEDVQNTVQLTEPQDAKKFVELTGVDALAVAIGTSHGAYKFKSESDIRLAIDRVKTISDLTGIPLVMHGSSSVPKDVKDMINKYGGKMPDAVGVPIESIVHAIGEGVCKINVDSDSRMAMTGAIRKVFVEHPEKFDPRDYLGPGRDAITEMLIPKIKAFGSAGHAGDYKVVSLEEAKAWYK
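Giardia FBPA (40 nM reagent) was preincubated 10 min at RT with compound (up to 57.5 uM final), then substrate plus GAPDH/TPI/NAD/arsenate coupling system with diaphorase/resazurin was added; resorufin fluorescence (525/598 nm) was read after 20 min.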
HCMV inh = qHTS Assay for inhibitors of the human cytomegalovirus (HCMV); HFF cells, HCMV-luciferase reporter, 72 h; active compounds read low; activity change, negative = inhibition, % at 57.5 µM; actives 4.5% (n = 410,000); in the data active means activity change below about -60%; inconclusive means no clear call, values can overlap the other calls; inactive means above about -39%
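Human foreskin fibroblasts infected with luciferase-reporter HCMV at MOI 1 PFU/cell, compounds at two doses. Luciferase measured 72 h post infection; normalized to buffer-only basal and Salinomycin (10uM) controls.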
Pf growth 96h = Primary qHTS for delayed death inhibitors of the malarial parasite plastid, 96 hour incubation; actives 6.9% (n = 320,000); Potency, µM (top dose mostly 28.7 µM), hits mostly inhibitors; P. falciparum luciferase reporter growth, 96 h
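P. falciparum expressing integrated firefly luciferase, in erythrocytes at 2% hematocrit, 0.05% parasitemia, incubated with compounds 96 h at 37 C, 5% CO2. Growth inhibition read as loss of luminescence; two-generation exposure targets delayed-death apicoplast inhibitors.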
Sm TGR inh = qHTS Assay for the Inhibitors of Schistosoma Mansoni Peroxiredoxins. Schistosoma mansoni thioredoxin glutathione reductase (TGR), Q962Y6. purified TGR, DTNB reduction, TNB absorbance 405 nm. Potency, µM (highest dose often 114 µM), usual class: inhibitors. actives 3% (n = 360,000). AID 485364, 2010; further: nearly all actives have a fitted effect of over 60% in size
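TGR 20 nM + NADPH 100 uM (dispensed conc.), cpd preinc 15 min RT; start with NADPH (500 uM addition) then DTNB (15 mM addition). Kinetic TNB absorbance, 405 nm filter. Four-parameter Hill fit across titration.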
Pf growth 48h = Primary qHTS for delayed death inhibitors of the malarial parasite plastid, 48 hour incubation | P. falciparum luciferase growth in erythrocytes, 48 h | Potency, µM (highest dose often 28.7 µM), hits mostly inhibitors | actives 5.9% (n = 310,000)
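A one-generation exposure of luciferase-tagged malaria parasites in RPMI 1640/Albumax erythrocyte culture, 37 C and 5% CO2. Inhibition is inferred from decreased luminescence after adding detection reagent.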
Numbers stand for hits; n = inactive; u = inconclusive; x = no result given; [ ] = dose if it differs, or a comment. Unless noted, the call rests on the fitted dose curve; in most records, active means well fitted curve in the direction sought with a large enough effect; inconclusive means small, poorly fitted or top-dose-only effect, or another doubt; inactive means no such curve, though single readings can be large; an effect the other way counts as inactive or inconclusive.

SMILES	FBPA Giardia inh	HCMV inh	Pf growth 96h	Sm TGR inh	Pf growth 48h
CCCC(=O)N1CCCC(c2cc(C(=O)NCc3ccc(F)cc3)no2)C1 (stereo not drawn)	x	n	x	x	x
O=C(Nc1ccc(OC(F)F)cc1)c1ccccn1	n	n	n	n	n
CO/N=C(/C(=O)N[C@@H]1C(=O)N2C(C(=O)O)=C(CSc3nc(C)c(CC(=O)O)s3)CS[C@H]12)c1csc(N)n1	x	x	n	x	n
COc1ccccc1OCC(O)CNCc1ccc2c(c1)OCO2 (stereo not drawn)	n	n	n	n	n
COc1ccc(Cc2nnc(NC(=O)c3ccccc3[N+](=O)[O-])s2)cc1	n	n	n	n	n
CCOC(C)=O	x	x	n	x	n
CC1(C)Cc2c(C#N)c(N)sc(=S)c2CS1	u	n	n	32µM	n
CC(c1ccccc1)n1cnc2ccccc21 (stereo not drawn)	n	n	n	n	n
CCN1C(=O)N(CC)C(O)(c2ccccc2)C1(O)c1ccccc1 (stereo not drawn)	n	-61.9	x	n	n
Cc1ccc(S(=O)(=O)N(C(=O)c2ccco2)c2cc3sc(=O)oc3c3ccccc23)cc1	u	u	11.7µM	n	10.4µM
O=C(c1ccccc1)C1OC1C(=O)c1ccccc1 (stereo not drawn)	x	n	x	x	x
O=C(Nc1ccc(N2CCCCC2)cc1)c1ccc2c(c1)OCCO2	n	-91	n	n	x
Cn1cc(/C=C/c2cc[n+](C)cc2)c2cc(F)ccc21	u	x	0.13µM	n	0.26µM
Cc1cccc(N2CCN(C(=O)c3[nH]c(C(F)(F)F)nc3-c3ccccc3)CC2)c1C	x	-87.2	x	x	x
Cc1c(NC(=O)CSC(=S)N2CCCC2)c(=O)n(-c2ccccc2)n1C	x	n	u	n	n
Cc1noc(/C=C/c2ccco2)c1S(=O)(=O)N1CCC(C(=O)Nc2ccc(F)cc2F)CC1	x	u	x	n	x
C/C(=N\NC(=O)c1cccc(N/N=C(\C)c2ccncc2)c1)c1ccncc1	n	n	8.28µM	n	u
CC(=O)N1CC(=O)Nc2ccc(F)cc2C1c1ccccc1 (stereo not drawn)	n	n	u	u	n
COc1ccc(N=Cc2[nH]c3ccccc3c2O)cc1	14µM	n	n	u	n
O=C(Nc1nccs1)c1cc2c(s1)CCCCC2	n	-64.4	n	n	x
O=C(c1ccco1)N1CCN(c2ncnc3scc(-c4cccs4)c23)CC1	n	u	u	n	11.7µM
O=C(c1cccs1)N1CCCN(c2ncnc3scc(-c4ccccc4)c23)CC1	n	n	10.4µM	n	5.86µM
Cc1ccc(C)c(Cn2nnc3c(=O)[nH]c(C(=O)NCC4CCCO4)nc32)c1 (stereo not drawn)	n	n	u	n	u
CCCCN(CC)CCCNC(=O)c1cc2c(=O)[nH]c3ccccc3c2s1	n	u	u	45µM	u
CN(Cc1cccs1)C(=O)c1ccc(S(=O)(=O)N2CCCCC2)cc1	n	n	n	n	n
SMILES	FBPA Giardia inh	HCMV inh	Pf growth 96h	Sm TGR inh	Pf growth 48h
CCOc1ccc(-c2nonc2NC(=O)c2oc3cc(C)c(C)cc3c2C)cc1OCC	x	n	x	n	x
CCCCNCc1cc(Cl)c(OCCC)c(OCC)c1	n	n	8.3µM	n	x
C/C(CC(=O)Nc1cc(C)ccn1)=N\NC(=O)c1cccc(C)c1O	x	-98	n	n	u
NC(=O)Cc1nc(-c2ccc([N+](=O)[O-])cc2)cs1	n	-93	n	n	n
Cc1cc2c(cc(C(=O)NCc3cccnc3)n2Cc2ccc(Cl)cc2)o1	n	n	10.4µM	u	u
CC(NC(=O)CCCn1c(=O)c2cccn2c2cccnc21)c1ccccc1 (stereo not drawn)	x	-65	x	n	x
O=C(Nc1cnn(Cc2ccc(Cl)cc2Cl)c1)c1cc(-c2cccs2)on1	n	n	u	n	u
CCOc1ccc(S(=O)(=O)Nc2cc3c(C(=O)OCc4ccccc4)c(C)oc3c3ccccc23)cc1	x	-84.0	x	n	x
COC(CNC(=O)C(=O)Nc1ccc2c(c1)N(S(=O)(=O)c1cccs1)CCC2)OC	x	n	n	n	u
O=C(COc1ccc(/C=N/NC(=O)c2cc3ccccc3o2)cc1Cl)Nc1ccccc1	n	x	7.4µM	n	10µM
N#CCCCS(=O)(=O)c1ccccc1	n	x	x	x	x
COc1ccc(C2=NN(C(=O)c3ccccc3)C(c3ccc(OC)c(OC)c3)C2)c(O)c1 (stereo not drawn)	n	n	10µM	n	10µM
CCCn1c(SCC(=O)NC(=O)NCc2ccccc2)n[nH]c1=O	x	n	x	x	x
COc1ccc(CCn2c(C)cc(C(=O)CSc3nc(N)cc(=O)[nH]3)c2C)cc1	n	-95	9.3µM	n	u
COc1ccc(S(=O)(=O)Nc2cc(C(=O)NC(C)C)ccc2N2CCOCC2)cc1	n	n	x	n	n
COc1ccc(-n2c(=S)[nH]c(=O)c3cccnc32)cc1	n	n	n	17.8µM	n
COc1ccc2nc(SC(C)C(=O)NC3CCCCC3)[nH]c2c1 (stereo not drawn)	x	n	u	n	n
Cc1cccc(CSC(Nc2ccc(F)cc2)=C(C#N)C#N)c1	n	-102	u	n	u
COc1cccc(-c2cc3nc(-c4ccccc4)cc(N4CCCC(O)C4)n3n2)c1 (stereo not drawn)	n	n	n	n	12µM
CCN(CC)C(=O)COc1ccc2c(-c3ccccc3)cc(=O)oc2c1	n	n	n	n	u
COc1ccc(-c2cc(=O)oc3cc(OCC(=O)N(C)C)ccc23)cc1	n	n	10µM	n	u
COc1ccc([C@H]2C[C@@H](O)[C@H](n3cc(COC(=O)c4ccccc4)nn3)CN2C(=O)c2cccs2)cc1	x	n	x	x	x
Cc1oc(C)c2c(=O)cc(-c3ccc4c(c3)OCO4)cc(OC(=O)c3ccccc3Br)c12	x	n	x	45µM	x
Cc1ccc(-c2cc(C(=O)NCc3cccnc3)no2)cc1	n	n	n	n	n
CC(=O)c1ccc(OCCCC(=O)NCc2nnc3ccccn23)cc1	x	n	n	n	n
Cc1ccc(-n2sc3cc(F)ccc3c2=O)c(C)c1	x	-70.4	x	x	x
